GALC G270D act: A Novel Cell-Based Assay to Identify Small Molecules for B -Galactocerebrosidase. P54803. 145M-Twi-hGALC-G270D cells (Twitcher mouse brain line with human GALC G270D), HMU-beta-Gal fluorescence, 48 h. Potency, µM (doses to about 57.5 µM), most hits filed as activators. hit rate 0.1% among 45,000. AID 1159614, 2016; further: nearly all actives have a fitted effect of over 65% in size
Target sequence (P54803 whole entry G286D): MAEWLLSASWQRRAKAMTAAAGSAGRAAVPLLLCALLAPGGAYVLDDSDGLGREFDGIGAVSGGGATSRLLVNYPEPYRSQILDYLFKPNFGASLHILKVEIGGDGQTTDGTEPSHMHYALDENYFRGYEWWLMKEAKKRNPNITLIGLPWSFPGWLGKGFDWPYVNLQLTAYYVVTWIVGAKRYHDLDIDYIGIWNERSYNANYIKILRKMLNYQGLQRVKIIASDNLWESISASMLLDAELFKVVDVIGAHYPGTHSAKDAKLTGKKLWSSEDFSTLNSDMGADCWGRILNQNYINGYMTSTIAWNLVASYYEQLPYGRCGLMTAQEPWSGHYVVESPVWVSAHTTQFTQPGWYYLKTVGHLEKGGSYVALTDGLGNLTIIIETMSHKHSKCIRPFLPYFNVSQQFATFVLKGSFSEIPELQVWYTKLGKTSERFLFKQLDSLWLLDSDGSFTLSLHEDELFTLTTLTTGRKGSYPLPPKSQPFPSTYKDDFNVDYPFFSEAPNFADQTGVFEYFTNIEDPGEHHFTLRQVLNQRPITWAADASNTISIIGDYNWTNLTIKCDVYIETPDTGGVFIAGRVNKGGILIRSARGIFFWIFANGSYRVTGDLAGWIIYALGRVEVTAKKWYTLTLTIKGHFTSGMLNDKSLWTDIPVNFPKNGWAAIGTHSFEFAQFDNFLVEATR
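Live 145M-Twi cells (Twitcher mouse brain-derived, GALC-null) stably expressing human GALC-G270D, with a wild-type GALC line, were compound-treated. Residual GALC activity was then read as fluorescence from 0.1 mM final HMU-β-gal at pH 5.2; higher signal means activation.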
HTT prom inh: Primary qHTS for Identification of Small Molecule Inhibitors of Huntingtin Promoter Activity. HEK293 HTT promoter firefly luciferase reporter, 24 h. hit rate 0.93% among 48,000. Potency, µM (top dose mostly 57.5 µM), most hits filed as inhibitors; further: nearly all actives have a fitted effect of over 50% in size
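Firefly luciferase signal from promoter-reporter HEK293 cells was scaled between vehicle (0%) and zero RLU (-100%). Compounds were tested at final concentrations of up to 57.5 uM over 24 h at 37 degrees C. PTC124 at 50 uM final served as control inhibitor.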
HTT-AS promoter: Primary qHTS for Identification of Small Molecule Activators of Huntingtin-Antisense Promoter Activity | HEK293 HTT-AS promoter firefly luciferase reporter, 24 h; response scale: percent change from vehicle, -100% = no light | Potency, µM (titrated, usually from 57.5 µM), actives largely listed as activators | hit rate 0.24% among 48,000 | AID 1508624, 2021; further: nearly all actives have a fitted effect of over 55% in size
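HEK293 cells carrying firefly luciferase reporters were seeded at 2,500 per well in Opti-MEM and cultured for 24 h. They were then treated with compounds at up to 57.5 uM final for 24 h at 37 degrees C before Dual-Glo luminescence readout.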
NTMT1 inhibitor: Primary qHTS for Inhibitors of N-terminal methyltransferase 1 (NTMT1): MTaseGlo Assay; N-terminal Xaa-Pro-Lys N-methyltransferase 1 (Homo sapiens), Q9BV86; NTMT1 MTase-Glo SAH luminescence, purified enzyme; Potency, µM (titrated, usually from 114 µM), most hits filed as inhibitors; hit rate 2.5% among 59,000; AID 1645870, 2021; further: nearly all actives have a fitted effect of over 65% in size
Hits are given with their value; i = inactive; ? = inconclusive; nt = not tested or not shown; ! = not confirmed by another sample; [ ] = remark or other dose. The list is not random: actives were taken first. Their share in the collection is about 2.7%. The call rests on the fitted dose curve; in most records, active means well fitted curve in the direction sought with a large enough effect; inconclusive means small, poorly fitted or top-dose-only effect, or another doubt; inactive means no such curve, though single readings can be large; an effect the other way counts as inactive or inconclusive.

SMILES | GALC G270D act | HTT prom inh | HTT-AS promoter | NTMT1 inhibitor
Nc1ccc(N=Nc2ccccc2)cc1 | i | ? | i | 126µM
c1ccc(N2CCNCC2)cc1 | i | i | i | i
CC(=O)[O][Hg][c]1ccccc1 | i | ? | i | 2.8µM
c1ccc(CN2CCNCC2)cc1 | i | i | i | 100µM
O=P1(N(CCCl)CCCl)NCCCO1 (stereo not drawn) | i | i | i | 35µM!
CCOC(=O)CC(SP(=S)(OC)OC)C(=O)OCC (stereo not drawn) | i | i | i | 32µM!
CC[n+]1c(-c2ccccc2)c2cc(N)ccc2c2ccc(N)cc21 | i | i | i | 28µM
Cc1c(Cl)c(OCC(=O)N2CCN(C)CC2)nc2sc(C(=O)NC3CC3)c(N)c12 | nt | nt | nt | i
Cc1[nH]nc2ccc(-c3cncc(OC[C@@H](N)Cc4c[nH]c5ccccc45)c3)cc12 | nt | ? | i | 40µM!
CC(=O)OC[C@H]1O[C@@H]([S-])[C@H](OC(C)=O)[C@@H](OC(C)=O)[C@@H]1OC(C)=O.CC[PH+](CC)CC.[Au] | nt | nt | nt | 10µM
CC(C)[C@H]1OC(=O)[C@H](Cc2ccccc2)N(C)C(=O)[C@@H](C(C)C)OC(=O)[C@H](Cc2ccccc2)N(C)C(=O)[C@@H](C(C)C)OC(=O)[C@H](Cc2ccccc2)N(C)C1=O | nt | nt | nt | i[12.6 µM]
C[C@]12CC[C@H]3[C@@H](CCC4=CC(=O)CC[C@@H]43)[C@@H]1CC[C@@H]2OC(=O)CCc1ccco1 | i | i | i | 25µM
N#Cc1c(-c2ccc([N+](=O)[O-])o2)no[n+]1[O-] | nt | nt | nt | i
Nc1cccc2c(N)cccc12 | i | i | i | 35µM
N#Cc1cc2c(nc1SCC(=O)Nc1ccc(C(F)(F)F)cc1)C1CCN2CC1 | i | 14µM | i | i
Fc1ccc(N2CCN(c3ncnc4c3nc3n4CCCCC3)CC2)cc1 | i | 2.8µM | i | i
COc1cc(N2CCN(C)CC2)ccc1N | nt | nt | nt | i
C[C@@]1(C(=O)O)CC[C@]2(C)CC[C@]3(C)C4=CC(=O)c5cc(O)c(O)cc5[C@]4(C)CC[C@@]3(C)[C@@H]2C1 | nt | nt | nt | i
Cc1ccccc1-n1c(/C=C/c2ccccc2F)nc2ccccc2c1=O | i | ? | i | i
COc1ccc(NC(=O)c2sc3nc4c(cc3c2N)N2CCC4CC2)cc1OC | i | i | i | i
Nc1c(C(=O)Nc2ccc(Cl)c(C(F)(F)F)c2)sc2nc3c(cc12)N1CCC3CC1 | i | ? | i | i
COC1CC(OC2CCC3(C)C(CCC4C3CCC3(C)C(C5=CC(=O)OC5)C(OC(C)=O)CC43O)C2)OC(C)C1OC1OC(CO)C(O)C(O)C1O (stereo not drawn) | nt | nt | nt | i[12.6 µM]
CO[C@@H]1C[C@H](O[C@H]2CC[C@@]3(C)C(CCC4C3CC[C@]3(C)[C@@H](C5=CC(=O)OC5)[C@@H](OC(C)=O)CC43O)C2)O[C@H](C)[C@@H]1O[C@H]1O[C@H](CO[C@@H]2O[C@H](CO)[C@@H](O)[C@H](O)[C@H]2O)[C@@H](O)[C@H](O)[C@H]1O (stereo partly drawn) | nt | nt | nt | i[12.6 µM]
Cc1cc(C)cc(OCC(=O)Nc2ccc(-c3nc4ccccc4s3)cc2)c1 | 40µM | i | ? | i
Cc1cccc(NC(=O)NC2N=C(c3ccccc3)c3ccccc3N(CC(=O)c3ccccc3C)C2=O)c1 (stereo not drawn) | nt | nt | nt | i
SMILES | GALC G270D act | HTT prom inh | HTT-AS promoter | NTMT1 inhibitor
O=C(O)C(=O)c1cn(Cc2ccccc2)c2ccc(-c3ccc(OC(F)(F)F)cc3)cc12 | nt | i | i | 40µM!
COc1ccccc1CN[C@H]1C2CCN(CC2)[C@H]1C(c1ccccc1)c1ccccc1 | nt | nt | nt | i
CN(C)[C@@H]1C(=O)C(C(N)=O)=C(O)[C@@]2(O)C(=O)C3=C(O)c4c(O)cccc4[C@@](C)(O)[C@H]3[C@H](O)[C@@H]12 | nt | i | i | 79µM
COC(=O)C12C(=O)C(C)(O)C(=O)C1(C)C(C)=CC1C3(C=O)CCC(OC(C)=O)C(C)(C)C3CCC12C (stereo not drawn) | nt | nt | nt | i
NCCc1cc(O)c(O)cc1O | i | i | i | 28µM
Cc1cc(C)cc(OCC(=O)Nc2ccc(Cl)cc2C(=O)c2ccccc2)c1 | i | i | i | i
CC(=O)O[C@@H]1[C@H]2CC[C@H]3[C@@](C)(O)[C@@H]4C[C@H](O)C(C)(C)[C@@]4(O)[C@H](O)C[C@@]13C[C@@]2(C)O | nt | nt | nt | i
CCN(CC)C(C)C(=O)c1ccccc1 (stereo not drawn) | i | i | i | i
O=C(O)COc1ccccc1 | i | i | ? | i
N#Cc1cc2c(nc1SCC(=O)Nc1ccc(Cl)c(C(F)(F)F)c1)C1CCN2CC1 | i | 16µM | i | i
O=C(Nc1ccc(OC(F)(F)F)cc1)c1cccn(Cc2ccccc2Cl)c1=O | i | ? | i | i
CCc1ccc(-n2nc(C)c3c2NC(=O)CSC3c2ccc(OC)cc2OC)cc1 (stereo not drawn) | i | 22µM | i | i
O=S(=O)(O)C(F)(F)C(F)(F)C(F)(F)C(F)(F)C(F)(F)C(F)(F)C(F)(F)C(F)(F)F | i | i | i | 22µM
CCOc1ccc(CCNC(=O)c2cc3ccccc3n2Cc2ccccn2)cc1OCC | nt | nt | nt | i
CN1C[C@@H]2CN(c3ccc(-c4ccccc4)nn3)C[C@@H]2C1 | nt | nt | nt | i
C[C@H]1[C@H](O)[C@@H](C)/C=C/C=C/CC/C=C/C=C/C=C/C=C/[C@H](O[C@@H]2O[C@H](C)[C@@H](O)[C@H](N)[C@@H]2O)C[C@@H]2O[C@](O)(C[C@@H](O)[C@H](O)CC[C@@H](O)C[C@@H](O)C[C@@H](O)CC(=O)O[C@H]1C)C[C@H](O)[C@H]2C(=O)O | nt | nt | nt | i
CC(C)[N+](C)(CCC(C(N)=O)(c1ccccc1)c1ccccc1)C(C)C | i | i | i | 40µM
C[C@H](N)C(=O)c1ccccc1 | i | i | i | 112µM
C=CC[C@]1(O)CC[C@H]2[C@@H]3CCC4=CC(=O)CCC4=C3C=C[C@@]21C | i | i | i | 22µM
C[N+](C)(C)CCOC(=O)C(O)(c1ccccc1)c1ccccc1 | i | i | i | 16µM
CCC1NC(=O)C2C(Cl)C(Cl)CN2C(=O)C(CC)NC(=O)CC(c2ccccc2)NC(=O)C(CO)NC1=O (stereo not drawn) | nt | nt | nt | i
Nc1c(C(=O)Nc2ccc(Cl)cc2)sc2nc3c(cc12)N1CCC3CC1 | 32µM | ? | i | ?
Cc1cccc(NC(=O)c2ccc(C(F)(F)F)cc2C(=O)O)n1 | nt | nt | nt | i
O=c1c2ccccc2nc(/C=C/c2cccc3ccccc23)n1-c1ccccc1Cl | i | 28µM | i | i
Cc1ncc(OC[C@@]2(c3cccc(F)c3)C[C@H]2C(=O)Nc2ccc(F)cn2)c(C)n1 | nt | nt | nt | i
C/C=C(\C)C(=O)O[C@@H]1[C@@H](C)[C@]2(O)C3C=C(C)C(=O)[C@@]3(O)CC(CO)=C[C@H]2C2C(C)(C)[C@@]21OC(=O)C(C)CC (stereo partly drawn) | nt | nt | nt | i
CCN(CC)C(=O)[C@@H]1C=C2c3cccc4[nH]cc(c34)C[C@H]2N(C)C1 | i | i | i | 56µM
COc1cc(CCNCc2ccccc2O)c(OC)cc1C#N | nt | nt | nt | i
CC1=C(O)C(=O)C=C2C1=CC=C1[C@@]2(C)CC[C@@]2(C)[C@@H]3C[C@](C)(C(=O)O)CC[C@]3(C)CC[C@]12C | nt | ? | i | 16µM!
